# Shown are actives, neighbours in structure and some others; about 2.4% of the full set was active somewhere.
# M1 PAM parental: nonselective calcium activators in parental CHO-K1 cells, primary screen, counter-screen for M1 PAM project, cell-based, Fluo-8 calcium fluorescence, full deck, 1536-well; ATP EC20; 0% at ATP EC20, 100% at ATP max; 360,000 compounds, 0.02% hits; activation, % at 3 µM;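 active = activation above the run cutoff, the mean activation of all test compounds plus 3 SD, cut at about 40% in these data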;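 also: peak over basal fluorescence ratio in a 140 s read after ATP addition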
# M1 PAM: human M1 muscarinic receptor positive allosteric modulators, primary screen, CHO-K1 cells, Fluo-8 calcium fluorescence, 1536-well | Muscarinic acetylcholine receptor M1 (Homo sapiens), P11229 | CHO-K1 hM1, ACh EC20; 0% = ACh EC20, 100% = maximal ACh | activation, % at 3 µM | 360,000 compounds, 0.088% hits; in the data active = activation above about 19%, passing the limit was not always enough
# Target sequence (P11229 whole entry, looked up): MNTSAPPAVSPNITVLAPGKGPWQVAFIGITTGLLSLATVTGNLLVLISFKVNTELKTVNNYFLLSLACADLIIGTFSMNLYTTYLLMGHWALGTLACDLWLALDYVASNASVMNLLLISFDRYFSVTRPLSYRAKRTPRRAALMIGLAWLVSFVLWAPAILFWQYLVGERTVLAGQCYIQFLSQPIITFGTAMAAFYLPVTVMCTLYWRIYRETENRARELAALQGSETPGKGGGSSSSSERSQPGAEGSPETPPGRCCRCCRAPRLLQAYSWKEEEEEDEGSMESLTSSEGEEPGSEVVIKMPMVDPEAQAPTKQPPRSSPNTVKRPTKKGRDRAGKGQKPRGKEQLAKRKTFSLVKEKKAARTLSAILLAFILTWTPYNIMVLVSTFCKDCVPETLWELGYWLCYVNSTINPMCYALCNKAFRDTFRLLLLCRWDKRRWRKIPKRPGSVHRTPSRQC
# CHO-K1 Ca antag: nonselective inhibitor or artifact in parental CHO-K1 cells; inhibition, % at 3 µM; ATP-induced calcium, Fluo-8 fluorescence; 360,000 compounds, 0.6% hits; AID 602250;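 active = inhibition above a per-plate cutoff, the plate's mean sample inhibition plus 3 SD, cut at about 24% in these data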;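 also: 0% = DMSO plus EC80 ATP and 100% = DMSO alone without ATP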
# CHO-K1 Ca ag: counter-screen for M1 agonists: effect in parental CHO-K1 cells. Fluo-8 calcium fluorescence; scaled to maximal ATP response, vehicle zero. activation, % at 3 µM. 360,000 compounds, 0.48% hits. AID 602248, 2012; in the data active = activation above about 15%;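 also: untransfected CHO-K1 host cells lacking M1 receptor as counterscreen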
# M1 ag: human M1 muscarinic receptor agonists, primary screen, Fluo-8 calcium fluorescence, CHO-K1 cells, HTS. activation, % at 3 µM. 360,000 compounds, 0.33% hits. CHO-K1 hM1, agonist mode; 0% DMSO, 100% acetylcholine EC100. Muscarinic acetylcholine receptor M1 (Homo sapiens), P11229;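 active = activation above the run's mean compound activation plus 3 SD, cut at about 16% in these data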;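 also: peak over basal fluorescence ratio within a 140 s kinetic read after compound addition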
# CHRM1 antagonist: human M1 muscarinic receptor antagonists, primary screen, CHO-K1 cells, Fluo-8 calcium fluorescence, 1536-well. CHO-K1 hM1, ACh EC80 antagonist. inhibition, % at 3 µM. 360,000 compounds, 1.3% hits. AID 588852, 2011;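 active = percent inhibition above its own plate's cutoff, namely the mean of that plate's compound wells plus 3 SD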;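 also: peak over basal fluorescence ratio during 140 s after agonist addition; 0% = ACh EC80 plus DMSO and 100% = DMSO alone without agonist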
# Active calls of the source: *.
SMILES,M1 PAM parental,M1 PAM,CHO-K1 Ca antag,CHO-K1 Ca ag,M1 ag,CHRM1 antagonist
COc1ccc(F)cc1C(=O)C1CCCN(Cc2cccn2-c2cccnc2)C1 (stereo not drawn),12,0,-3,2,-8,-10
Nc1cc(=O)[nH]c(=O)n1CCc1ccccc1,20,1,-13,2,-1,4
COc1ccc(-c2nnc3ccc(SCC(=O)Nc4nccs4)nn23)cc1OC,15,-1,3,7,-9,6
CCc1ccc(C(=O)C(C)OC(=O)C2COc3ccccc3O2)cc1 (stereo not drawn),12,1,5,8,-8,-3
CN(Cc1cnccn1)C(=O)C1CCC(=O)N(CCc2ccc(Cl)cc2)C1 (stereo not drawn),17,-2,-16,1,-6,1
Cc1ccccc1Nc1nc(N)nc(CSc2nc3ccccc3c(=O)n2CCCO)n1,19,-2,-26,4,1,-15
COc1ccccc1NS(=O)(=O)c1cccc(C(=O)NNC(=O)C(C)NC(=O)c2ccco2)c1 (stereo not drawn),11,4,-20,1,-3,-8
c1ccc(CCNc2c3c(nc4ncnn24)CCC3)cc1,7,-6,-1,21*,2,11
COc1ccc(N(CC(=O)Nc2ccc(OC)cc2OC)S(=O)(=O)c2ccccc2)cc1,18,4,-19,1,-5,0
C=CC[C@@H](CC(=O)N(CCO)Cc1ccccc1)C(=O)NC[C@H](OC(=O)[C@@H](CC=C)Cc1ccc(F)cc1)c1ccccc1,-12,-17,-11,6,-1,34*
COc1ccc(CNC(=O)c2cnn3c(C(F)F)cc(C)nc23)cc1OC,-5,5,26*,4,4,-7
O=S(=O)(c1ccccc1)C1CON(Cc2ccccc2)C1c1ccccc1 (stereo not drawn),-17,-15,36*,3,-7,19
O=S(=O)(Nc1nc2ccccc2nc1NCc1ccco1)c1ccccc1,-6,4,25*,0,-1,-4
O=C(NN1C(=O)NC2(CCCCC2)C1=O)c1cc2cc(Cl)ccc2o1,7,7,-19,0,-3,-9
N#C/C(=N\Nc1ccc(Cl)cc1)C(N)=S,-22,-3,25*,11,7,13
COc1cccc(CNCc2ccc(OC)c3ccccc23)c1OC,-1,-9,12,23*,-1,22
CCC(C)NCCCOc1cc(Cl)ccc1Cl (stereo not drawn),4,-14,9,0,-4,33*
CN(c1ccc(F)cc1)S(=O)(=O)c1ccc(Cl)c(C(=O)Nc2ccc3c(c2)CCC3)c1,-5,-7,-1,1,-4,12
COc1ccc(/C=C(\NC(=O)c2ccc(OC)cc2)C(=O)Nc2cccc(C(=O)O)c2)cc1,4,3,-13,1,-4,-8
C=CCN1C(=O)/C(=C/c2ccc(OC(C)=O)c(OCC)c2[N+](=O)[O-])SC1=S,7,-2,25*,12,7,17
COc1ccc(-c2csc(NC(=O)c3ccccc3NS(=O)(=O)c3ccc(F)c(F)c3)n2)cc1,-14,-16,23,15*,2,43*
Cc1oc(-c2ccccc2F)nc1CS(=O)(=O)CC(=O)NC1CCCC(C)C1C (stereo not drawn),20,9,-6,1,-1,-13
COc1ccc(/C=C(\NC(=O)c2ccc(C)cc2)C(=O)NCCCN2CCOCC2)cc1OC,1,2,-11,0,-3,2
CCCCC(CC)C1OCC(C[N+]2(C)CCOCC2)O1 (stereo not drawn),14,-21,-9,0,-10,43*
COc1ccc(OC)c(NC(=O)c2cnc3n(c2=O)CCS3)c1,-15,3,26*,0,-3,-4

# Screens (PubChem BioAssay)
